We go through nine compounds from PubChem BioAssay (EPA / NIEHS).

Structures are written as SMILES. Calls of active or inactive are those of the source. The calls were made as follows: active = hit-call score of the fitted dose curve at least 0.9, where 1 is the maximum; inactive = score below 0.9.

What is called AC50 is the midpoint of the concentration-response curve, whichever way the signal moves.

This assay is described as follows: CCTE_Mundy_HCI_Cortical_Synap_Neur_Matur_SynapseCount: CCTE's Synaptogenesis and Neurite Maturation Assay in rat cortical cells for Synapse Count, Mundy Lab (AID 2284218). Put shortly: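 Primary rat cortical culture; AraC DIV 5 to arrest glia; compound + media change DIV 7; terminated DIV 12. PFA/Hoechst fix, anti-MAP2 + anti-synaptophysin immunostain; HCI synapse count/neuron; DMSO = baseline.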
As for `OC(Cc1ccccc1Cl)(Cn1[nH]cnc1=S)C1(Cl)CC1` (centres undefined), the AC50 was 50 µM (active).

In the case of `Cc1ccccc1OP(=O)(Oc1ccccc1C)Oc1ccccc1C`, the AC50 is 3.85 µM (active).

Take `CNC(=O)CSP(=O)(OC)OC`: the outcome was inactive.

On to `CC1(C)[C@H](C(=O)O[C@H](C#N)c2cccc(Oc3ccccc3)c2)[C@@H]1/C=C(\Cl)C(F)(F)F`, for which the AC50 is 2.13 µM (active).

With `CCOCn1c(-c2ccc(Cl)cc2)c(C#N)c(Br)c1C(F)(F)F`, the concentration at half-maximal activity (AC50) was 13.5 µM (active).

Consider `Cc1cc(C(F)(C(F)(F)F)C(F)(F)F)ccc1NC(=O)c1cccc(I)c1C(=O)NC(C)(C)CS(C)(=O)=O`, for which the result was inactive.

Turning to `CC(C)[C@@H](Nc1ccc(C(F)(F)F)cc1Cl)C(=O)OC(C#N)c1cccc(Oc2ccccc2)c1` (some centres undefined), the call was inactive.

Turning to `CS(=O)(=O)c1ccc(C(=O)C2C(=O)CCCC2=O)c(Cl)c1COCC(F)(F)F`, the outcome was inactive.

As to `NC(=O)c1ccc(N)nc1`, the AC50 was 9.12 µM (active).
